About 79,000 compounds went through this panel and 15% of them were active in at least one assay; those are over-represented in the sample as a whole. Unmarked numbers belong to inactive results. Calls of active or inactive are those of the source. Rule as the data show it: active = growth inhibition above about 70%; inactive = the rest.
Test: NCI Yeast Anticancer Drug Screen. Data for the mec2-1 strain (AID 157)
Conditions: S. cerevisiae mec2-1 strain, at 50.0 µM, stronger effect = higher value
Outline: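 Each compound was tested on mec2-1 yeast, a strain altered in DNA damage repair or cell cycle control. Growth inhibition is reported relative to vehicle.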
Molecule `C/C(CC(C)C)=N/Nc1ccc([N+](=O)[O-])cc1[N+](=O)[O-]` has a growth inhibition of -2.05%.
In the case of `CCOC(=O)NC(NC(=O)OCC)c1ccc(Cl)cc1Cl`, the growth inhibition is reported as -4.55%.
Work on `NC1=Nc2cc(Cl)ccc2Sc2nc3ccccc3n21` yielded a growth inhibition of -65.4%.
Molecule `C=C1C(=O)O[C@H]2[C@H]1[C@H](OC(=O)/C(C)=C\C)CC(=C)[C@@H]1[C@H](O)[C@H]3O[C@@]3(C)[C@@]12O` has a growth inhibition of -14.8%.
In the case of `Cc1cc(Br)c(I)c([N+](=O)[O-])c1`, the growth inhibition is reported as 27.6%.
For `N#C/C(=C\c1c(S(=O)(=O)O)sc2ccccc12)C(N)=O` (tested in a mixture with another compound), the growth inhibition was 10.1%.
In the case of `O=C(Nc1ccc2c(c1)OCO2)O/N=C\c1ccccn1`, the growth inhibition is reported as 26.8%.
For `COc1ccc(C(O)/C(=C/n2ccnc2)c2ccccc2)cc1OC` (stereo unspecified), the growth inhibition was -17.8%.
With `CC(C)N(CCn1c2c3ccccc3ccc2c2oc(=O)c3ccccc3c21)C(C)C` the growth inhibition was -23.7%.
With `CCOC(=O)c1cnc2n(c1=O)[C@H]1CCCC[C@@H]1N2` the growth inhibition was 5.55%.
Work on `O=[N+]([O-])c1ccc(COP(=O)(OCc2ccc([N+](=O)[O-])cc2)OCc2ccc([N+](=O)[O-])cc2)cc1` yielded a growth inhibition of -2.35%.
`NNc1ncnc2c1ncn2Cc1ccccc1` gave a growth inhibition of -3.1%.
In the case of `CC(=O)CC(C)(C)NNS(=O)(=O)c1ccc(C)cc1`, the growth inhibition is reported as -0.65%.
In the case of `CCCCCCn1cnc2c(=S)nc[nH]c21`, the growth inhibition is reported as 8.35%.
For `C/C(CCc1ccccc1)=N/Nc1ccc([N+](=O)[O-])cc1[N+](=O)[O-]`, the growth inhibition was -4.75%.
With `O=C(C#Cc1ccccc1)[O][Sn]([c]1ccccc1)([c]1ccccc1)[c]1ccccc1` the growth inhibition was 99.2% (active).
In the case of `COc1ccc(CCCc2cc3c(cc2OC)OCO3)cc1`, the growth inhibition is reported as -4.1%.
`O=C(O)c1ccc(Cl)c(C(=O)O)c1` gave a growth inhibition of 4.65%.
`CCC1([N+](=O)[O-])CC2C=CC1C2` (stereo unspecified) gave a growth inhibition of -14.3%.
For `O=C1CSC(/C(=C\c2ccc(Cl)cc2)c2nc3ccccc3[nH]2)=N1`, the growth inhibition was 11.2%.
With `CC1CCOC(c2ccccc2Cl)O1` (stereo unspecified) the growth inhibition was 14.1%.
`CN1C(=O)C(=O)OC1=C(c1ccccc1)c1ccccc1` gave a growth inhibition of -4.6%.
In the case of `c1cc2c3c(cccc3c1)N=S=N2`, the growth inhibition is reported as -7.45%.
Molecule `C[C@]12CC[C@@H]3c4ccc(OCCCO)c([N+](=O)[O-])c4CC[C@H]3[C@@H]1CCC2=O` has a growth inhibition of 6.8%.
Molecule `C=CC1CNCCC1CC(=O)OCC` (stereo unspecified) has a growth inhibition of -5.55%.
`NC1=NS(=O)(=O)Nc2nc(-c3ccccc3)c(-c3ccccc3)nc21` showed a growth inhibition of -10.2%.
`COC(=O)C(/C(=N/N)C(=O)Nc1cccc(O)c1)c1nc2ccccc2[nH]c1=O` (stereo unspecified) gave a growth inhibition of -7.65%.
Work on `NCCNc1ncnc2ccc(Cl)cc12` yielded a growth inhibition of -13.1%.
In the case of `Fc1ccc(Cl)c2cccnc12`, the growth inhibition is reported as 9.85%.
`CC(C)=CC(=O)OC(C)(C)C` showed a growth inhibition of 1.65%.
For `CC(=O)Oc1ccccc1C(OC(C)=O)OC(C)=O`, the growth inhibition was 5.2%.

Test: NCI Yeast Anticancer Drug Screen. Data for the sgs1 mgt1 strain (AID 161);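 also: 0% = growth of cultures given vehicle only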
Conditions: S. cerevisiae sgs1 mgt1 strain, at 50.0 µM, stronger effect = higher value
Outline: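 Mutant yeast exposed to compound; growth scored against vehicle-only wells.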
`CCCCCCCN1C=CCC(S(=O)(=O)N2CCOCC2)=C1` showed a growth inhibition of -11.4%.
`COC(=O)C(C)(C)N=CN(C)C` showed a growth inhibition of -7.8%.
`N#CCCOCC(OCCC#N)C(OCCC#N)C(OCCC#N)C(COCCC#N)OCCC#N` (stereo unspecified) showed a growth inhibition of -13.2%.
For `CC(C)CN(CC(=O)Nc1cccc(Cl)c1)CC(C)C`, the growth inhibition was 4.15%.
`CCCNC(=O)Oc1ccccc1C(N)=O` gave a growth inhibition of -4.4%.
Molecule `CC(=O)CC(=O)CCCCC(=O)O` has a growth inhibition of -6.55%.
With `NC1=NC2(COC(c3ccccc3)(c3ccccc3)c3ccccc3)OC(COC(c3ccccc3)(c3ccccc3)c3ccccc3)C(O)C2O1` (stereo unspecified) the growth inhibition was 30.6%.
Molecule `O=NNc1nc2ncccc2cc1-c1ccccc1Cl` has a growth inhibition of -5.9%.
`CC(C)=CCC1=C(O)[C@@](O)(CC=C(C)C)C(=O)C(C(=O)CC(C)C)=C1O` showed a growth inhibition of 31.7%.
In the case of `C/C(CC(C)C)=N/Nc1ccc([N+](=O)[O-])cc1[N+](=O)[O-]`, the growth inhibition is reported as 2.65%.
`CCOC(=O)NC(NC(=O)OCC)c1ccc(Cl)cc1Cl` gave a growth inhibition of -11.6%.
For `NC1=Nc2cc(Cl)ccc2Sc2nc3ccccc3n21`, the growth inhibition was -17.6%.
`C=C1C(=O)O[C@H]2[C@H]1[C@H](OC(=O)/C(C)=C\C)CC(=C)[C@@H]1[C@H](O)[C@H]3O[C@@]3(C)[C@@]12O` gave a growth inhibition of 21.2%.
With `Cc1cc(Br)c(I)c([N+](=O)[O-])c1` the growth inhibition was 17.8%.
Work on `N#C/C(=C\c1c(S(=O)(=O)O)sc2ccccc12)C(N)=O` (tested in a mixture with another compound) yielded a growth inhibition of 17.1%.
With `O=C(Nc1ccc2c(c1)OCO2)O/N=C\c1ccccn1` the growth inhibition was 17.7%.
With `COc1ccc(C(O)/C(=C/n2ccnc2)c2ccccc2)cc1OC` (stereo unspecified) the growth inhibition was -15.6%.
Molecule `CC(C)N(CCn1c2c3ccccc3ccc2c2oc(=O)c3ccccc3c21)C(C)C` has a growth inhibition of -2.8%.
In the case of `CCOC(=O)c1cnc2n(c1=O)[C@H]1CCCC[C@@H]1N2`, the growth inhibition is reported as -9.05%.
In the case of `O=[N+]([O-])c1ccc(COP(=O)(OCc2ccc([N+](=O)[O-])cc2)OCc2ccc([N+](=O)[O-])cc2)cc1`, the growth inhibition is reported as 2.9%.
For `NNc1ncnc2c1ncn2Cc1ccccc1`, the growth inhibition was 1.75%.
`CC(=O)CC(C)(C)NNS(=O)(=O)c1ccc(C)cc1` gave a growth inhibition of -4.1%.
`CCCCCCn1cnc2c(=S)nc[nH]c21` gave a growth inhibition of 10.8%.
Molecule `C/C(CCc1ccccc1)=N/Nc1ccc([N+](=O)[O-])cc1[N+](=O)[O-]` has a growth inhibition of 10.2%.
In the case of `O=C(C#Cc1ccccc1)[O][Sn]([c]1ccccc1)([c]1ccccc1)[c]1ccccc1`, the growth inhibition is reported as 99.4% (active).
Molecule `COc1ccc(CCCc2cc3c(cc2OC)OCO3)cc1` has a growth inhibition of 15.5%.
For `O=C(O)c1ccc(Cl)c(C(=O)O)c1`, the growth inhibition was 26.7%.
`CCC1([N+](=O)[O-])CC2C=CC1C2` (stereo unspecified) showed a growth inhibition of -26%.
Work on `O=C1CSC(/C(=C\c2ccc(Cl)cc2)c2nc3ccccc3[nH]2)=N1` yielded a growth inhibition of -4.15%.
`CC1CCOC(c2ccccc2Cl)O1` (stereo unspecified) gave a growth inhibition of -4.55%.
Work on `CN1C(=O)C(=O)OC1=C(c1ccccc1)c1ccccc1` yielded a growth inhibition of 0.85%.
With `c1cc2c3c(cccc3c1)N=S=N2` the growth inhibition was 10.1%.
With `C[C@]12CC[C@@H]3c4ccc(OCCCO)c([N+](=O)[O-])c4CC[C@H]3[C@@H]1CCC2=O` the growth inhibition was 17.7%.
In the case of `C=CC1CNCCC1CC(=O)OCC` (stereo unspecified), the growth inhibition is reported as 3%.
Molecule `NC1=NS(=O)(=O)Nc2nc(-c3ccccc3)c(-c3ccccc3)nc21` has a growth inhibition of 12.5%.
Molecule `COC(=O)C(/C(=N/N)C(=O)Nc1cccc(O)c1)c1nc2ccccc2[nH]c1=O` (stereo unspecified) has a growth inhibition of -42%.
Work on `NCCNc1ncnc2ccc(Cl)cc12` yielded a growth inhibition of -22.4%.
`Fc1ccc(Cl)c2cccnc12` gave a growth inhibition of -6%.
For `CC(C)=CC(=O)OC(C)(C)C`, the growth inhibition was 3.35%.
`CC(=O)Oc1ccccc1C(OC(C)=O)OC(C)=O` showed a growth inhibition of 12.5%.
